In PubChem BioAssay:
Potency and affinity values are given separately. Calls of active or inactive are those of the source. How the calls were made is not given here.

Target: Plasmodium falciparum protein kinase 6 (PK6, PF3D7_1337100) (UniProt Q8IDW1)
Assay: PfPK6 kinase inhibitors, biochemical, TCAMS library (AID 1159586)
Conditions: recombinant PfPK6, Kinase-Glo ATP depletion luminescence

Sequence of Plasmodium falciparum protein kinase 6 (PK6, PF3D7_1337100) (Q8IDW1 1-305): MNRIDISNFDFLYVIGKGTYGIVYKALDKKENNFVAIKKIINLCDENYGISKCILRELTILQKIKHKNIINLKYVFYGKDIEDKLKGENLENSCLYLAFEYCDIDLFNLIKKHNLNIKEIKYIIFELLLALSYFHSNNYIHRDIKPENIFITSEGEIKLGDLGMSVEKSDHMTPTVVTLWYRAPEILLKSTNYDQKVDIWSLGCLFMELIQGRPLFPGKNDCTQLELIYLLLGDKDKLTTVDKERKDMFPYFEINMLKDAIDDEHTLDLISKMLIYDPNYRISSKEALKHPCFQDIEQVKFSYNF

outcome, inactive:
O=c1cc(NCCCNCc2ccccc2-c2ccccc2)[nH]c2ccccc12
Cc1cc(OCC2CCCO2)c2cc(NC(=O)C(=O)Nc3ccc4nc(C)cc(OCC5CCCO5)c4c3)ccc2n1 (stereo not given)
COc1cncc(/C=C/c2cncc(C(=O)NCCc3ccc(Cl)cc3Cl)c2)c1
NC1=NC2(CCCC2)N(c2ccc(Cl)cc2)C(N)=N1
CN1CCN(c2ccnc3ccc(NC(=O)Cc4ccc(-c5ccncc5)c5ccccc45)cc23)CC1
CN1CCN(c2ccc(CNc3ccc4ncc(-c5cccc(OC(F)(F)F)c5)n4n3)cc2)CC1
O=[N+]([O-])c1cccc(CNCC2CCN(CC3CCCCC3)CC2)c1
CCNC(=O)c1cc(S(=O)(=O)N2CCN(c3ccccn3)CC2)cs1
CN(C)CCNC(=O)[C@H](Cc1ccccc1)NC(=O)c1ccc(O)c(-c2ccc(Cl)c(Cl)c2)c1
Cc1noc(C)c1-c1cccc(C(=O)NC2CCN(CCNC(=O)C(c3ccccc3)c3ccccc3)CC2)c1
Cc1c(NCCCNCc2cc(Cl)cc(Cl)c2Cl)[nH]c2ccccc2c1=O
CCOC(=O)C(Oc1ccc2ccccc2c1)C(=O)OCC
CC(C)CN1C(=O)c2ccc(C(=O)Nc3nccs3)cc2C1=O
CC(C)c1cccc(OCC2CCN(c3ncc(C(=O)Nc4ccccc4)cc3Cl)CC2)c1
O=C(NCc1ccc(Cl)cc1)c1ccc(C(=O)NCC2CCCN2CC2CCCCC2)cc1 (stereo not given)
COc1ccc(NC(=O)N2CCCN(CCCCCNC(=O)/C=C/c3ccc(Cl)cc3)CC2)cc1Cl
CC(C)CNCc1cccc(-c2cccc(CN(CCCN3CCN(C)CC3)C(=O)NC3CCCCC3)c2)c1
COc1cc(CCN(C)Cc2ccc(OC)c(OC)c2)ccc1NC(=O)c1cccc2c(=O)c3cccc(F)c3[nH]c12
COC(=O)c1ccc2nc(-c3ccc(/C=C/C(=O)NC4CCN(Cc5ccccc5)CC4)cc3)[nH]c2c1
O=C(OCc1ccccc1)N1CCc2c([nH]c3ccccc23)C1CCC(F)(F)F (stereo not given)
CN(C)CCNCc1ccc(-c2ccc3c(Nc4ccc(F)cc4Cl)ccnc3c2)o1
COc1cc(NC(=O)c2sc(-c3ccc(Cl)cc3)cc2NC(=O)c2cccc(N(C)C)c2)ccc1OCCN1CCCC1
Cc1cc(NCCC(=O)Nc2ccccc2)nc(NCCc2cccs2)n1
Cc1nccn1Cc1cc(C(C)(C)C)c(O)c(C(C)(C)C)c1
CCc1cc2c(=O)c(-c3nc(C)cs3)c([C@H](N)Cc3ccc(O)cc3)oc2cc1O
CNCCNc1nccc(N2CCc3ncnc(Nc4ccc(OCc5cccc(F)c5)c(Cl)c4)c3C2)n1
Cc1[nH]c(C)c(-c2ccc(-c3ccc(C(F)(F)F)cc3C(F)(F)F)nc2)c(=O)c1Br
CN(C)C1CCN(CC#Cc2cc3ncnc(Nc4ccc(OCc5cccc(F)c5)c(Cl)c4)c3s2)CC1
CCCCCCCOc1ccc(NC(=O)Nc2ccc(Cn3ncc(N4CCCNCC4)c(Cl)c3=O)cc2)cc1
c1ccc2c3c(ccc2c1)Sc1c(ccc2ccccc12)N3
COc1ccc(CNCc2cccc(-c3cccc(-c4nc5ccccc5[nH]4)c3)c2)cc1
COc1ccc(CNCCc2cccs2)cc1-c1cccc(S(=O)(=O)NCCN2CCCC2)c1
N#Cc1cccc(Nc2ncc3c(-c4cccc(NC(=O)Cc5cccc(Cl)c5)c4)c[nH]c3n2)c1
CN1CCN(CC2(Nc3nccc(NCc4ccc(Cl)cc4Cl)n3)CCCCC2)CC1
O=S(=O)(c1c(Cl)cc(Cl)cc1Cl)N1CCCCC(c2ccc(C(F)(F)F)cc2)=N1
CCC(C)(C)C1CCc2[nH]c3ccccc3c(=O)c2C1 (stereo not given)
Cc1cccc2[nH]c(-c3cccc(-c4ccc(CNCc5cccc(N)c5)cc4)c3)nc12
Oc1ccccc1CCNC1CCc2ccccc2C1 (stereo not given)
Cn1cncc1-c1ccc2ncnc(Nc3ccc(OCc4ccccc4)cc3)c2c1
CC(=O)Nc1cccc(C(=O)Nc2ccc(-c3cccc(-c4nc5ccc(C(F)(F)F)cc5[nH]4)c3)cc2)c1
